{
  "source": "PubChem BioAssay AID504832",
  "about": "(National Center for Advancing Translational Sciences (NCATS), 2011)",
  "note": "Hit rate of the full screen: of about 310,000 compounds, about 18,000 (5.8%) were called active. Not shown: some 22% with an inconclusive outcome. Many of the other results were omitted from the sample, so actives are more common in it than they were. A number with no mark means an inactive call. The call rests on the fitted dose curve; in most records, active means well fitted inhibition curve with a large enough effect; inconclusive means small, poorly fitted or top-dose-only effect, or another doubt; inactive means no such curve, though single readings can be large or run the other way. On the % scale 0 is the no-effect control and ±100 the full control effect; potency means the concentration at half of the fitted maximal effect.",
  "data": [
    {"assay": "Primary qHTS for delayed death inhibitors of the malarial parasite plastid, 48 hour incubation", "conditions": "P. falciparum luciferase growth in erythrocytes; series mostly up to 28.7 µM; activity change, negative = inhibition: at the top concentration", "source_text": "The goal of this screen is to discover new antimalarial compounds that act by inhibiting the development of the apicoplast in the malarial parasite Plasmodium falciparum. The biochemical processes that make this organelle essential for erythrocytic stage parasites are not well understood. However, antibiotics such as azithromycin and tetracycline, which target the apicoplast translational machinery, have a potent antimalarial effect.\nWe have developed a cell-based assay that measures parasite growth based on the expression of an integrated copy of a firefly luciferase reporter. To detect small molecules that cause this \"delayed death\" phenotype, erythrocytes infected with the luciferase-expressing parasites were incubated with compounds for either one or two generations, corresponding to 48 and 96 hours, respectively. Compounds that inhibit parasite growth in the second generation, but not the first, should be enriched in antimalarials that target the apicoplast. Growth inhibition is detected by a decrease in luciferase activity.\nAssay Provider: David Fidock and Eric Ekland, Columbia University\nKeywords: NIH Roadmap, MLPCN, MLI, MLSMR, qHTS, NCGC, qHTS, malaria, luciferase, viability\nFour microliters of culture medium (RPMI 1640 with 0.5% w/v Albumax (GIBCO), 24 mM sodium bicarbonate and 10 ug/mL gentamycin) were dispensed by a Multi-drop Combi into white solid 1536-well plates (Grenier) and 23 nL compound was added by a pin tool. Four microliters of infected erythrocytes (2% hematocrit, 0.1% parasitemia final concentration) in culture medium were dispensed and the plates incubated for 48 hours at 37 C in 5% CO2. Two microliters of luciferase detection reagent was added and luminescence was detected by a ViewLux (PerkinElmer) reader.", "values": [
      {"molecule": "S=c1[nH]cc(-c2ccc(Cl)cc2)n1-c1ccccc1", "Potency": "1.85 µM (active)"},
      {"molecule": "O=C(CSc1ccc2nnc(-c3ccccc3)n2n1)N1CCCc2ccccc21", "Potency": "13.1 µM (active)"},
      {"molecule": "CCN(CC)c1ccc([N+](=O)[O-])cc1C(=O)O", "activity change, negative = inhibition": "-8.48% (inactive)"},
      {"molecule": "CCOC(=O)Cn1c(SC)nc2sc3c(c2c1=O)CC(C)(C)OC3", "activity change, negative = inhibition": "0.338% (inactive)"},
      {"molecule": "CCOC(=O)c1c(-c2ccccc2)oc2ccc(OCC(N)=O)cc12", "activity change, negative = inhibition": "-8.34% (inactive)"},
      {"molecule": "Cc1ccc(C(=O)Nc2ccn(C)n2)cc1", "activity change, negative = inhibition": "4.9% (inactive)"},
      {"molecule": "CCO[C@@H]1OC(C(=O)N2CCOCC2)=C[C@H](C)[C@H]1CCCO", "activity change, negative = inhibition": "12.4% (inactive)"},
      {"molecule": "CC(Sc1nnc(-c2cccs2)n1C1CC1)C(=O)NCC1CCCO1", "note": "(stereo not given)", "activity change, negative = inhibition": "29.3% (inactive)"},
      {"molecule": "CCN1CCN(c2nc(Nc3cc(OC)ccc3OC)nc(Nc3cc(OC)ccc3OC)n2)CC1", "Potency": "9.28 µM (active)"},
      {"molecule": "S=C(NCCc1ccccc1)Nc1ccccc1", "activity change, negative = inhibition": "16.9% (inactive)"},
      {"molecule": "Cc1cccc(CCNS(=O)(=O)c2ccc3c(c2)NC(=O)CO3)c1", "activity change, negative = inhibition": "12.1% (inactive)"},
      {"molecule": "CCOC(CNC(=O)C(=O)NCC(c1ccco1)N1CCN(c2ccc(OC)cc2)CC1)OCC", "note": "(stereo not given)", "activity change, negative = inhibition": "3.86% (inactive)"},
      {"molecule": "COCCCNc1nc2c(-c3cccc(C)c3)nnn2c2ccc(Cl)cc12", "activity change, negative = inhibition": "-9.36% (inactive)"},
      {"molecule": "CN(c1ccccc1)S(=O)(=O)c1cccc(C(=O)NNC(=O)c2ccncc2)c1", "activity change, negative = inhibition": "-4.87% (inactive)"},
      {"molecule": "CCCn1nnnc1NCc1ccc(OC)cc1", "activity change, negative = inhibition": "54.3% (inactive)"},
      {"molecule": "Cc1ccc(NC(=O)CN2CCC3(O)CCCCC3C2c2ccc3c(c2)OCO3)c(C)c1", "note": "(stereo not given)", "Potency": "10.4 µM (active)"},
      {"molecule": "CCc1cc2c(=O)n(-c3ccccc3)c(SCC(=O)O)nc2s1", "activity change, negative = inhibition": "7.53% (inactive)"},
      {"molecule": "COc1ccc(C2=NS(=O)(=O)N(C)C(C(=O)N3CCCCC3)=C2)cc1", "activity change, negative = inhibition": "-6.99% (inactive)"},
      {"molecule": "CCOc1ccc(CC(=O)NCCS(=O)(=O)N2CCN(c3ccccc3)CC2)cc1", "activity change, negative = inhibition": "-14.8% (inactive)"},
      {"molecule": "O=C(N/N=C/c1cccc(OC(=O)c2ccc([N+](=O)[O-])cc2)c1)c1cccnc1", "activity change, negative = inhibition": "13% (inactive)"},
      {"molecule": "CCOC(=O)N1CCN(CCC(=O)Nc2cc(OC)ccc2OC)CC1", "activity change, negative = inhibition": "0.985% (inactive)"},
      {"molecule": "COc1ccc(C(C(=O)NC2CCCCC2)N(C(=O)Cc2c[nH]c3ccccc23)c2ccccc2)cc1OC", "note": "(stereo not given)", "Potency": "13.1 µM (active)"},
      {"molecule": "COc1ccc(-n2c(=S)[nH]c3sc4c(c3c2=O)CCc2ccccc2-4)cc1", "activity change, negative = inhibition": "-0.883% (inactive)"},
      {"molecule": "O=C(/C=C\\c1cn(-c2ccccc2)nc1-c1cccs1)N1CCOCC1", "activity change, negative = inhibition": "45.5% (inactive)"},
      {"molecule": "Cc1cc(C)c(S(=O)(=O)Nc2c(C)n(C)n(-c3ccccc3)c2=O)cc1[N+](=O)[O-]", "activity change, negative = inhibition": "-7.18% (inactive)"},
      {"molecule": "Cc1cccc(OP(=O)(Nc2c(C)n(C)n(-c3ccccc3)c2=O)Oc2cccc(C)c2)c1", "activity change, negative = inhibition": "13.2% (inactive)"},
      {"molecule": "COC(=O)c1c(C)[nH]c(C(=O)NCCc2ccc(S(N)(=O)=O)cc2)c1C", "activity change, negative = inhibition": "-0.575% (inactive)"},
      {"molecule": "CCCSc1nc2sc3c(c2c(=O)n1-c1ccc(OC)cc1)CCN(C)C3", "Potency": "7.38 µM (active)"},
      {"molecule": "O=S(=O)(NC1CC2CCC1C2)c1ccc(Cl)cc1", "note": "(stereo not given)", "activity change, negative = inhibition": "-3.94% (inactive)"},
      {"molecule": "CCOC(=O)c1cccc(NC(=O)C2CCN(c3ncnc4c3nc3n4CCCCC3)CC2)c1", "activity change, negative = inhibition": "-24.5% (inactive)"},
      {"molecule": "CCOc1ccc(NS(=O)(=O)c2ccc(C(=O)NCC(c3ccccc3OC)N3CCCC3)cc2)cc1", "note": "(stereo not given)", "Potency": "10.4 µM (active)"},
      {"molecule": "NC(=O)COc1ccccc1C(=O)NC12CC3CC(CC(C3)C1)C2", "activity change, negative = inhibition": "11.3% (inactive)"},
      {"molecule": "CCOc1ccc(NC(=O)CC(Cc2ccc(Cl)cc2)C(=O)O)cc1", "note": "(stereo not given)", "activity change, negative = inhibition": "31.6% (inactive)"},
      {"molecule": "O=C(CN1CCN(S(=O)(=O)c2ccc(Cl)s2)CC1)N1CCCCC1", "activity change, negative = inhibition": "-8.33% (inactive)"},
      {"molecule": "O=S(=O)(Nc1ccc(-n2cnnn2)cc1)c1ccc(Cl)cc1", "activity change, negative = inhibition": "-3.82% (inactive)"},
      {"molecule": "COc1cc(OC)c2ccc(=O)oc2c1C(CCN1CCN(c2ccccc2)CC1)c1ccc2c(c1)OCO2", "note": "(stereo not given)", "Potency": "11.7 µM (active)"},
      {"molecule": "CC(=O)N/C(=C\\c1ccccc1)C(=O)OC(C)C(=O)N(C)c1ccccc1", "note": "(stereo not given)", "activity change, negative = inhibition": "-7.82% (inactive)"},
      {"molecule": "COc1ccc(C2CC(c3ccccc3)=NN2C(=O)CSc2nccc(=O)[nH]2)cc1", "note": "(stereo not given)", "activity change, negative = inhibition": "3.53% (inactive)"},
      {"molecule": "O=C(NCC1CCCO1)c1ccc(S(=O)(=O)Nc2ccc(F)cc2)cc1", "note": "(stereo not given)", "activity change, negative = inhibition": "6.48% (inactive)"},
      {"molecule": "Cc1nnc(SCC(=O)Nc2cccc(N)c2)n1-c1ccccc1", "activity change, negative = inhibition": "0% (inactive)"},
      {"molecule": "Cc1ccc(NC(=O)C2CCCN2C(=O)OCc2ccccc2)cc1C", "note": "(stereo not given)", "activity change, negative = inhibition": "-6.37% (inactive)"},
      {"molecule": "COc1ccc(C(=O)Nc2nc(-c3ccc(OC)cc3)c(-c3ccc([N+](=O)[O-])cc3)s2)cc1", "activity change, negative = inhibition": "37.7% (inactive)"},
      {"molecule": "CCOc1cccc(=O)c2c(C)n(CC3CCCO3)c(C)c12", "note": "(stereo not given)", "Potency": "14.7 µM (active)"},
      {"molecule": "CC1CCCN(CCCNC(=O)CN2C(=O)COc3ccc(S(=O)(=O)N4CCOCC4)cc32)C1", "note": "(stereo not given)", "activity change, negative = inhibition": "16% (inactive)"},
      {"molecule": "Cc1ccc(Nc2nnc(SCC(=O)c3cc4ccccc4o3)s2)cc1C", "activity change, negative = inhibition": "67.4% (inactive)"},
      {"molecule": "O=S(=O)(Nc1cc(Cl)ccc1N1CCOCC1)c1ccccc1Cl", "Potency": "13.1 µM (active)"},
      {"molecule": "C=CCN1C=C2C(=O)C(C)(OC(=O)CCc3ccccc3)C(=O)C=C2C=C1c1ccc(C#N)cc1", "note": "(stereo not given)", "Potency": "11.7 µM (active)"},
      {"molecule": "COCCOC(=O)C1=C(C)NC(=O)NC1c1cc2c(cc1Br)OCO2", "note": "(stereo not given)", "activity change, negative = inhibition": "-13.4% (inactive)"},
      {"molecule": "COc1ccc(C2CC(c3cccs3)=NN2C(=O)CCC(=O)O)cc1OC", "note": "(stereo not given)", "activity change, negative = inhibition": "-0.475% (inactive)"},
      {"molecule": "COc1ccc(S(=O)(=O)Nc2ccccc2C(=O)N2CCCC2)cc1C", "activity change, negative = inhibition": "8.32% (inactive)"},
      {"molecule": "O=C(C1CC1)N1N=C(c2ccc(Br)cc2)CC1(O)C(F)(F)F", "note": "(stereo not given)", "activity change, negative = inhibition": "-12.6% [at 0.00184 µM]"},
      {"molecule": "CCOc1ccc2cc(C#N)c(SCC(=O)OC)nc2c1", "activity change, negative = inhibition": "202% (inactive)"},
      {"molecule": "O=C(Nc1cccc(-c2nc3ccccc3[nH]2)c1)c1ccc(C(=O)Nc2cccc(-c3nc4ccccc4[nH]3)c2)cc1", "Potency": "0.37 µM (active)"},
      {"molecule": "Cc1nn(-c2ccccc2)c(C)c1NC(=O)COc1ccc(Cl)cc1Cl", "activity change, negative = inhibition": "-13.7% (inactive)"},
      {"molecule": "CCOC(=O)c1ccc(-c2ccc(C(=O)Nc3cccnc3)o2)cc1", "Potency": "2.62 µM (active)"}
    ]}
  ]
}
